This is a sample that favours compounds with a hit; in the whole collection about 4.3% have one here.
Peg3 promoter – reduces Peg3 promoter-driven luciferase expression in HeLa. HeLa PEG-Prom luciferase reporter, luminescence, overnight. inhibition, % at 20 µM. hit rate 1.7% among 360,000. AID 588405;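 active = inhibition of at least 50% at 20 µM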
KKLEB tox – counter-screen for CF NF-kB inhibitors: cytotoxicity | hit rate 0.36% among 360,000 | activity change (cytotoxicity), % at 5 µM | KKLEB CF airway cells viability, ATPlite luminescence, overnight; stronger effect = lower value; cells stimulated with P. aeruginosa culture filtrate;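 active = corrected activity change at or below -50% at 5 µM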
HIF-2a block – blocks HIF-2a reporter activity. 786-0 RCC cells HIF-2a reporter, luciferase luminescence, overnight. inhibition, % at 18.8 µM. hit rate 0.72% among 360,000;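 active = inhibition of the luminescence signal of 40% or more relative to plate controls, in a single-dose primary screen at 18.75 µM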
TRPM1 prom inh – MITF TRPM1 promoter inhibition in SK-MEL-5 cells | SK-MEL-5 TRPM1 promoter luciferase, 24 h | inhibition, % at 12.5 µM | hit rate 0.83% among 330,000 | AID 488899;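 active = mean inhibition across replicates of 60% or more, whatever share of single replicates reaches that level; inconclusive = some that reach 60%, reason not given; inactive = mean inhibition across replicates below 60%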
CF NFkB inh – blocks PAF-induced NF-kB reporter in cystic fibrosis cells | inhibition, % at 5 µM | hit rate 0.86% among 360,000 | KKLEB NF-kB-GFP reporter, GFP fluorescence overnight | AID 588850;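 active = at least 50% inhibition at 5 µM, scaled per plate between neutral and stimulator controls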;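 also: PAF is a Pseudomonas aeruginosa culture filtrate used as stimulus; plate controls were PAF-stimulated DMSO wells for no effect and unstimulated DMSO wells for full effect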
CHOP inh – inhibitors of CHOP induction in ER stress response | CHO-K1 CHOP-promoter luciferase, tunicamycin-induced, 15-18 h | inhibition, % at 10 µM | hit rate 3.8% among 220,000;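 active = compounds that reduced the stress-induced luciferase reporter signal by more than about 70% of percent inhibition, limit read from the data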;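 also: 0% = tunicamycin plus vehicle and 100% = wells without tunicamycin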
* marks the source's active call; other numbers are inactive results; ? = inconclusive; . = no result given.

SMILES | Peg3 promoter | KKLEB tox | HIF-2a block | TRPM1 prom inh | CF NFkB inh | CHOP inh
C=C(C)CN=C1NN=C(c2cc(C)n(-c3ccc(C)cc3)c2C)CS1 | -94 | 6 | -19 | -15 | -2 | 74*
Cc1ccccc1C(c1ncccc1C)N(C)C(=O)C1CCN(CCOc2ccc(Cl)cc2Cl)CC1 (configuration not stated) | 100* | -11 | 7 | . | 13 | .
COc1ccc2cc(/C(C)=N/NC(=O)c3cc(C)oc3C)ccc2c1 | 1 | 8 | -89 | . | -8 | .
Cc1ccc(NC(=O)/C(=C/c2cccc([N+](=O)[O-])c2)NC(=O)C2CCCCC2)c(C)c1 | 59* | -2 | 12 | 4 | -10 | 20
O=C(COc1ccccc1/C=C1\SC(=S)NC1=O)Nc1ccc(F)cc1 | 21 | 2 | -31 | 13 | 52* | .
NC(Cc1ccc(C(F)(F)F)cc1)c1csc(Nc2ccc(C(=O)NCCCO)cn2)n1 (configuration not stated) | 43 | -3 | 17 | . | 2 | .
Cc1ccc(N(C)C(=O)N2CCN(S(=O)(=O)c3ccc(C)c(C)c3)CC2)cc1 | 23 | 0 | 7 | -4 | 2 | 73*
O=C(O)COc1ccc(/C=N/n2cnc3scc(-c4cccs4)c3c2=O)cc1 | 11 | 0 | 19 | -4 | 2 | -6
CCn1cc(C(=O)NCc2cccc(F)c2)c(=O)c2cc(F)c(N3CCN(C(=O)c4ccco4)CC3)cc21 | 55* | -1 | 18 | 32 | 4 | 19
NC(=O)CC(NC(=O)Cc1ccc(Br)cc1)c1ccc(N2CCC(Br)CC2)c([N+](=O)[O-])c1 (configuration not stated) | 27 | -15 | -8 | 3 | -28 | 87*
CC(=O)c1ccc(NC(=O)C(C)N2CCN(C/C=C/c3ccccc3)CC2)cc1 (configuration not stated) | -1 | -5 | 2 | -10 | -25 | -12
Cc1nn(CC(=O)NCCCN2CCN(Cc3ccccc3)CC2)c(=O)c2cc(-c3ccccc3)nn12 | -5 | 3 | 3 | 5 | -3 | .
O=C(CCSC1=NCCCN1)c1ccc(F)cc1 | 7 | 4 | -5 | -5 | 14 | .
C#CCOCCOCCOCCNc1nc(N2CCN(C(=O)CCCCCCCCCCNC(=O)Cn3cc(CCCCCN)nn3)CC2)nc(N2CCN(C(=O)CCCCCCCCCCNC(=O)[C@H]([C@@H](C)CC)n3cc(CCCCCN)nn3)CC2)n1 | 96* | -4 | -3 | 97* | -21 | .
CCCS(=O)(=O)NC(=O)C1(C)CCN(C(=O)c2nc(C)oc2C)C1 (configuration not stated) | 3 | 0 | 16 | . | 5 | .
O=C1C/C(=C\c2c(F)cccc2Cl)N2CCC1CC2 | 2 | 3 | 3 | 7 | -6 | 3
CC(C)(C)OC(=O)[C@H](Cc1ccccc1)NC(=O)c1[nH]cnc1C(=O)Nc1cccc(Cl)c1 | 32 | -18 | 18 | 15 | 22 | 29
CC(=O)Nc1ccc(-c2ccnc3c2CC(C(=O)NCC2CCOCC2)O3)cc1 (configuration not stated) | 4 | -18 | 10 | . | 38 | .
COc1cc2cc(-c3ccc(OC)c(OC)c3C)nc(N)c2cc1OC | 65* | 2 | 23 | . | 10 | .
C=CC[n+]1c(-c2ccc(C)cc2)csc1Nc1ccc(NC(C)=O)cc1 | 20 | 2 | 90* | 81* | -13 | 85*
CCC(C)Oc1nc2c(c(=O)n(C)c(=O)n2C)n1C (configuration not stated) | 14 | -6 | 10 | -2 | -4 | -4
C#CCOCCOCCOCCNc1nc(N2CCN(C(=O)CCCCCCCCCCNC(=O)[C@H](CCCCN)n3cc(C[C@@H](C)CC)nn3)CC2)nc(N2CCN(C(=O)CCCCCCCCCCNC(=O)[C@H](CCCCN)n3cc(C[C@@H](C)CC)nn3)CC2)n1 | 105* | -28 | 24 | 41 | 9 | .
Clc1ccc(-c2n[nH]c3c2CCCC3)cc1 | -123 | 16 | -170 | 1 | -24 | 51
O=C(CC1SC(=NC2CCCCC2)NC1=O)Nc1ccccc1 (configuration not stated) | -2 | 10 | 0 | -18 | 6 | 29
O=C1CCCC2=C1C(c1cccs1)n1nc(SCc3ccccc3F)nc1N2 (configuration not stated) | 14 | -1 | 29 | -8 | 8 | 17
SMILES | Peg3 promoter | KKLEB tox | HIF-2a block | TRPM1 prom inh | CF NFkB inh | CHOP inh
CC(C)(C)c1nn(-c2ccccc2)c2[nH]c(=O)c(CNCc3ccco3)cc12 | -10 | 12 | 27 | 67* | -4 | 3
COc1cc(/C=C(/C#N)c2nc3ccccc3[nH]2)ccc1OCC(=O)Nc1ccccc1C | 104* | 3 | 14 | 5 | -21 | 60
O=C1/C(=C/c2ccco2)SC(=S)N1CCC(=O)N1CCCCC1CCO (configuration not stated) | 9 | 2 | -12 | 8 | 7 | .
CC(=O)NCCNc1nc2cc(-c3cnn(CCC(C)C)c3)sc2c(=O)n1C | 24 | 4 | 11 | . | -89 | .
CCOc1ccccc1N1CCN(CC(=O)N(C)CC(=O)Nc2ccccc2CC)CC1 | 6 | -2 | 5 | . | 2 | .
COc1ccc(OC)c(NC(=O)Cc2csc(NC(=O)Nc3ccccc3OC)n2)c1 | 54* | -16 | -6 | -9 | -9 | .
COC(=O)[C@@H]1Cc2c([nH]c3ccccc23)C(C)(C)N1C(=O)CCl | 22 | -62* | 35 | 28 | 74* | .
c1ccc(-c2cc(N3CCCCC3)nc(-c3ccccc3)n2)cc1 | -2 | 0 | 18 | 1 | 6 | 31
Cc1ccc(NC(=S)Nc2cc(-c3ccccc3)[nH]n2)cc1Cl | -4 | 8 | -36 | -5 | -20 | 84*
C=CCc1cccc2cc(C(=O)Nc3ccc(CC(=O)O)cc3)c(=O)oc12 | -40 | -6 | 64* | 25 | 6 | 41
CC(C)(C)CC(C)(C)NC(=O)Nc1cccc([N+](=O)[O-])c1 | 34 | -4 | 23 | 1 | 9 | 80*
COC(=O)C(C)Sc1nc2c(cnn2-c2ccc(Cl)cc2)c(=O)[nH]1 (configuration not stated) | 18 | 8 | 19 | 2 | -4 | .
CC(C)CNC(=S)N1CCN(C(c2ccccc2)c2ccccc2)CC1 | 35 | 2 | 22 | 7 | -1 | 41
CCCc1nc2oc3c(OC)ncnc3c2c2c1COC(C)(C)C2 | 19 | -11 | 5 | -10 | 13 | 82*
CCCCCCCCCCCCCCCC[N+](C)(C)Cc1ccc(F)cc1 | 105* | -32 | 37 | 28 | 10 | .
CN(C(=O)C1CCC(=O)N(CCCN2CCCC2=O)C1)C(C1CC1)C1CC1 (configuration not stated) | -7 | -7 | -6 | 4 | 2 | .
CCOc1ccc(C(=O)Nc2sc3c(c2C(=O)OC)CC(C)(C)NC3(C)C)cc1 | 79* | -40 | 2 | 28 | 30 | -11
CCOC(=O)N1CCC(NC(=O)C2CCCN(Cc3nc(-c4cccc(Cl)c4)oc3C)C2)CC1 (configuration not stated) | 6 | -5 | 9 | 25 | -3 | 85*
COCCNC(=O)/C(C#N)=C/c1c(N2CCCCCC2)nc2ccccn2c1=O | -26 | 7 | -53 | -3 | -14 | .
COc1ccc(NC(=O)/C=C/c2cc(Br)ccc2OC)cc1 | 10 | -8 | -11 | 23 | -13 | 14

Assay outcomes deposited in PubChem by several laboratories.
